Test results taken from PubChem BioAssay AID1117290 (Broad Institute, 2014).
Measured potencies and affinities stand elsewhere. Calls of active or inactive are those of the source.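 Rule for the calls: active = every replicate test called active, each showing a drop in signal with a fitted potency within twice the top tested dose; inconclusive = tests disagree, or fits are weak, flat midrange or poor; inactive = every test flat, rising or fitted past the limit.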

Experiment: lung carcinoma cell viability loss – CellTiter-Glo luminescence, dry powder, set 18, cytotoxicity control, dose response (AID 1117290)
Conditions: A549 viability, CellTiter-Glo ATP luminescence, 72 h; series mostly up to 26 µM

Row | Compound | outcome
1 | O=S(=O)(Nc1cc(C(F)(F)F)ccc1N1CCCCC1)c1ccc(C(F)(F)F)cc1 | inactive
2 | COc1ccc(C(=O)O)cc1S(=O)(=O)Nc1ccc(N2CCCCC2)cc1C(F)(F)F | inactive
3 | N#Cc1ccc(S(=O)(=O)Nc2cc(C(F)(F)F)ccc2N2CCCCC2)cc1 | inactive
4 | CC(=O)N1CCN(C(=O)[C@@H]2CCN2C(=O)Nc2ccc(C)cc2)CC1 | inactive
5 | O=S(=O)(Nc1cc(C(F)(F)F)ccc1N1CCCCC1)c1cc(Cl)cc(Cl)c1 | inactive
6 | CC(=O)N1CCN(C(=O)C2(NC(=O)Nc3ccccc3C(F)(F)F)CCCCC2)CC1 | inactive
7 | COc1ccc(C(=O)Nc2cc(C(F)(F)F)ccc2N2CCOCC2)cc1S(=O)(=O)O | inactive
8 | CC(=O)N1CCN(C(=O)C2(NC(=O)Nc3ccc(C(F)(F)F)cc3)CCCCC2)CC1 | inactive
9 | CC(=O)N1CCN(C(=O)C2(NC(=O)Nc3ccc(C(C)C)cc3)CCCC2)CC1 | inactive
10 | COc1ccc(C(=O)Nc2cc(F)ccc2N2CCCCC2)cc1S(=O)(=O)O | inactive
11 | CC(=O)N1CCN(C(=O)C2(NC(=O)Nc3cccc(F)c3)CCCCC2)CC1 | inactive
12 | COc1ccc(C(=O)Nc2ccccc2N2CCCCC2)cc1S(=O)(=O)O | inactive
13 | CC(=O)N1CCN(C(=O)C2(NC(=O)Nc3ccccc3)CCCC2)CC1 | inactive
14 | O=S(=O)(Nc1cc(C(F)(F)F)ccc1N1CCCCC1)c1ccc(-c2ccccc2)cc1 | inactive
15 | CC(=O)N1CCN(C(=O)C2CCCN2C(=O)Nc2ccc(C)cc2)CC1 (stereo unspecified) | inactive
16 | CC(=O)N1CCN(C(=O)C2(NC(=O)NCCc3ccccc3)CCCCC2)CC1 | inactive
